Source: PubChem BioAssay (NCI)
“And” between values parts separate entries of the source, which are not always exact repeats. Equal entries are not always repeated. Compounds without any hit were thinned out: in the full panel of roughly 79,000, 15% have a hit. Some compounds were tested as several samples or in several runs, with calls that do not always agree. The source made the active and inactive calls. Cut-off read from the data, not from the text of the source: active = growth inhibition above about 70%; inactive = the rest.

Legend:
[1] = NCI Yeast Anticancer Drug Screen. Data for the mec2-1 strain (AID 157); conditions: S. cerevisiae mec2-1 strain, stronger effect = higher value
Method in brief: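 Mutant yeast (mec2-1) grown with compound; growth inhibition relative to vehicle control reported.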

[2] = NCI Yeast Anticancer Drug Screen. Data for the rad14 strain (AID 159);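 note: 0% = growth of vehicle-treated control cultures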; conditions: S. cerevisiae rad14 strain growth inhibition, stronger effect = higher value
Method in brief: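 Vehicle-treated cultures served as the baseline for growth inhibition of a DNA repair-mutant yeast strain exposed to each compound.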

[3] = NCI Yeast Anticancer Drug Screen. Data for the sgs1 mgt1 strain (AID 161);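 note: 0% = growth of cultures given vehicle only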; conditions: S. cerevisiae sgs1 mgt1 strain, stronger effect = higher value
Method in brief: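 Yeast cells carrying a defined DNA-repair defect were exposed to test compounds. Growth inhibition was measured relative to vehicle-treated controls.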

[4] = NCI Yeast Anticancer Drug Screen. Data for the CLN2oe strain (AID 163);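 note: 0% = growth of vehicle-only control cultures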; conditions: S. cerevisiae CLN2oe strain, stronger effect = higher value
Method in brief: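 Compounds are applied to yeast harbouring a defined cell-cycle control change; reduced growth compared with vehicle-treated controls gives the value.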

[5] = NCI Yeast Anticancer Drug Screen. Data for the cln2 rad14 strain (AID 165);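 note: 0% = growth equal to vehicle treated cultures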; conditions: S. cerevisiae cln2 rad14 strain, stronger effect = higher value
Method in brief: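 Readout is yeast growth inhibition versus vehicle-treated controls, using a strain with cln2 and rad14 alterations exposed to compound.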

[6] = NCI Yeast Anticancer Drug Screen. Data for the bub3 strain (AID 167); conditions: S. cerevisiae bub3 mutant strain, stronger effect = higher value
Method in brief: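 Inhibition values come from growth of compound-treated mutant yeast normalised to vehicle-treated controls.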

[7] = NCI Yeast Anticancer Drug Screen. Data for the wt2 strain (AID 169);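 note: 0% = growth of vehicle-treated yeast cultures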; conditions: S. cerevisiae wt2 strain growth inhibition, stronger effect = higher value
Method in brief: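 Against vehicle-treated controls, the growth of yeast exposed to each compound was compared, and the inhibition was recorded.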

[8] = NCI Yeast Anticancer Drug Screen. Data for the mlh1 strain (AID 171);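 note: 0% = growth of vehicle-treated control cultures of the same strain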; conditions: S. cerevisiae mlh1 strain growth inhibition, stronger effect = higher value
Method in brief: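 Measured: yeast growth. Reference: vehicle-treated controls. Organism: strain with a defined alteration affecting DNA damage repair or cell cycle control, treated with compound.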

[9] = NCI Yeast Anticancer Drug Screen. Data for the sgs1 strain (AID 173);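 note: 0% = growth of vehicle-only control cultures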; conditions: S. cerevisiae sgs1 mutant, stronger effect = higher value
Method in brief: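 Each compound was added to cultures of the altered yeast strain. Growth was recorded, and inhibition was derived by comparison with vehicle controls.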

[10] = NCI Yeast Anticancer Drug Screen. Data for the mlh1 rad18 strain (AID 175); conditions: S. cerevisiae mlh1 rad18 strain growth inhibition, stronger effect = higher value
Method in brief: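 Genetically defined yeast (DNA repair-deficient) exposed to compounds; growth inhibition determined relative to vehicle.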

[11] = NCI Yeast Anticancer Drug Screen. Data for the rad18 strain (AID 177); conditions: S. cerevisiae rad18 mutant growth inhibition, stronger effect = higher value
Method in brief: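 Vehicle-treated cultures served as the baseline for scoring compound-induced growth inhibition in DNA-repair-mutant yeast.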

[12] = NCI Yeast Anticancer Drug Screen. Data for the rad52 strain (AID 147);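 note: 0% = growth of vehicle-treated control cultures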; conditions: S. cerevisiae rad52 mutant growth inhibition, stronger effect = higher value
Method in brief: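 The repair-mutant yeast strain was incubated with compounds, then growth was read and inhibition derived relative to vehicle.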

[13] = NCI Yeast Anticancer Drug Screen. Data for the wt1 strain (AID 149);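 note: 0% = growth of vehicle-treated wt1 cultures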; conditions: S. cerevisiae wt1 strain (SPY 50644) growth inhibition, stronger effect = higher value
Method in brief: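 Vehicle-normalised growth inhibition; strain wt1; compound exposure.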

[14] = NCI Yeast Anticancer Drug Screen. Data for the rad50EPP+ strain (AID 151);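 note: 0% = growth of vehicle-treated control cultures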; conditions: S. cerevisiae rad50 mutant strain, stronger effect = higher value
Method in brief: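 Vehicle-normalised growth inhibition; rad50EPP+ yeast strain, altered in DNA damage repair, compound-treated.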

[15] = NCI Yeast Anticancer Drug Screen. Data for the mgt1 strain (AID 153); conditions: S. cerevisiae mgt1 mutant growth inhibition, stronger effect = higher value
Method in brief: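 Vehicle-normalized growth inhibition is determined in mgt1 yeast, a strain selected for a defined alteration in DNA repair or cell cycle control.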

[16] = NCI Yeast Anticancer Drug Screen. Data for the rad50 strain (AID 155);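 note: 0% = growth of vehicle-only cultures of the same strain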; conditions: S. cerevisiae rad50 strain growth inhibition, stronger effect = higher value
Method in brief: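 A DNA repair-deficient yeast mutant serves as the test organism; compound-induced growth inhibition is calculated against vehicle-treated cells.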

[17] = at 5.0 µM (retest, dose inferred, filed as 0.5)
[18] = at 50.0 µM (retest, dose inferred, filed as 5.0)

Measured: growth inhibition

Cc1cc(S(=O)(=O)Nc2nnc3cnc4ccccc4n23)c(S)cc1Cl
active: [6]; [18] 70% | [10]; [18] 82%
inactive: [1]; [17] 2% | [1]; at 11.0 µM 6% | [1]; at 33.0 µM 19% | [1]; [18] 61% | [1]; at 50.0 µM 1.7% | [1]; at 100.0 µM 54% | [2]; at 1.2 µM -1% | [2]; at 3.7 µM 3% | [2]; at 11.0 µM 9% | [2]; at 33.0 µM 21% | [2]; at 100.0 µM 40% | [3]; [17] -1% | [3]; [18] 47% | [3]; at 50.0 µM -11.9% | [4]; at 1.2 µM 3% | [4]; at 3.7 µM 3% | [4]; at 11.0 µM 16% | [4]; at 33.0 µM 24% | [4]; at 100.0 µM 44% | [5]; [17] 48% | [5]; [18] 54% | [5]; at 50.0 µM 52% | [6]; at 1.2 µM 4% | [6]; at 3.7 µM 1% | [6]; [17] 11% | [6]; at 11.0 µM 2% | [6]; at 33.0 µM 10% | [6]; at 50.0 µM -18.8% | [6]; at 100.0 µM 32% | [7]; at 1.2 µM -1% | [7]; at 3.7 µM -2% | [7]; at 11.0 µM 4% | [7]; at 33.0 µM 14% | [7]; at 100.0 µM 35% | [8]; at 1.2 µM -3% | [8]; at 3.7 µM -4% | [8]; at 11.0 µM 1% | [8]; at 33.0 µM 13% | [8]; at 100.0 µM 43% | [9]; at 1.2 µM -2% | [9]; at 3.7 µM 1% | [9]; at 11.0 µM 2% | [9]; at 33.0 µM 22% | [9]; at 100.0 µM 58% | [10]; [17] 8% | [10]; at 50.0 µM 15.2% | [11]; at 1.2 µM -6% | [11]; at 3.7 µM -1% | [11]; at 11.0 µM 21% | [11]; at 33.0 µM 14% | [11]; at 100.0 µM 48%

Cc1cc(-c2cc(C)c(O)c(C(C)(C)C)c2)cc(C(C)(C)C)c1O
66.3% (inactive) and 80.8% (active): [3]; at 50.0 µM
active: [12]; at 100.0 µM 75% | [13]; at 100.0 µM 70% | [16]; [18] 98% and 74% | [16]; at 50.0 µM 70.5% and 77.3% | [16]; at 100.0 µM 72% | [1]; [18] 98% and 91% | [2]; at 100.0 µM 72% | [4]; at 100.0 µM 73% | [5]; [18] 81% and 91% | [10]; [18] 99% and 92% | [10]; at 50.0 µM 70.5% and 84.8% | [11]; at 100.0 µM 74%
70.2% (active) and 37.4% (inactive): [6]; at 50.0 µM
77.8% (active) and 65.8% (inactive): [5]; at 50.0 µM
52% (inactive) and 93% (active): [6]; [18]
inactive: [12]; at 1.2 µM -37% | [12]; at 3.7 µM -34% | [12]; at 11.0 µM -17% | [12]; at 33.0 µM 48% | [13]; at 1.2 µM -52% | [13]; at 3.7 µM -49% | [13]; at 11.0 µM -44% | [13]; at 33.0 µM 6% | [14]; at 1.2 µM -35% | [14]; at 3.7 µM -31% | [14]; at 11.0 µM -29% | [14]; at 33.0 µM -25% | [14]; at 100.0 µM -4% | [15]; at 1.2 µM -49% | [15]; at 3.7 µM -51% | [15]; at 11.0 µM -49% | [15]; at 33.0 µM -16% | [15]; at 100.0 µM 57% | [16]; at 1.2 µM -2% | [16]; at 3.7 µM -4% | [16]; [17] 43% and 15% | [16]; at 11.0 µM 11% | [16]; at 33.0 µM 52% | [1]; at 1.2 µM -30% | [1]; at 3.7 µM -23% | [1]; [17] 51% and -6% | [1]; at 11.0 µM -10% | [1]; at 33.0 µM -2% | [1]; at 50.0 µM 65.3% and 61.5% | [1]; at 100.0 µM 55% | [2]; at 1.2 µM -16% | [2]; at 3.7 µM -10% | [2]; at 11.0 µM -23% | [2]; at 33.0 µM 25% | [3]; [17] 10% and 18% | [4]; at 1.2 µM -51% | [4]; at 3.7 µM -62% | [4]; at 11.0 µM -42% | [4]; at 33.0 µM 15% | [5]; [17] 52% and -17% | [6]; at 1.2 µM -6% | [6]; at 3.7 µM 5% | [6]; [17] 43% and 5% | [6]; at 11.0 µM 24% | [6]; at 33.0 µM 40% | [6]; at 100.0 µM 65% | [7]; at 1.2 µM -32% | [7]; at 3.7 µM -18% | [7]; at 11.0 µM -17% | [7]; at 33.0 µM 4% | [7]; at 100.0 µM 66% | [8]; at 1.2 µM -44% | [8]; at 3.7 µM -31% | [8]; at 11.0 µM -28% | [8]; at 33.0 µM 9% | [8]; at 100.0 µM 65% | [9]; at 1.2 µM -20% | [9]; at 3.7 µM -8% | [9]; at 11.0 µM -6% | [9]; at 33.0 µM 30% | [9]; at 100.0 µM 59% | [10]; [17] 46% and 3% | [11]; at 1.2 µM -42% | [11]; at 3.7 µM -36% | [11]; at 11.0 µM -26% | [11]; at 33.0 µM 29%
45% (inactive) and 90% (active): [3]; [18]
